Measurements: PubChem BioAssay (NCATS)
Records with an inconclusive call do not appear. Active and inactive are the calls of the source. Calls come from the whole dose curve; as a rule, active = well fitted curve in the direction sought with a large enough effect; inconclusive = small, poorly fitted or top-dose-only effect, or another doubt; inactive = no such curve, though single readings can be large; an effect the other way counts as inactive or inconclusive.
% is set by controls: 0 for no effect and ±100 for the full control effect.

Tested on: Tov112D
Experiment: Primary qHTS to identify gynecologic anti-cancer compounds using libraries of approved drugs and bioactive compounds (AID 1345084); note: nearly all actives have a fitted effect of over 55% in size
Details: Gynecologic cancer cell panel viability, ATPlite luminescence, 48 h; series mostly up to 57.5 µM; activity change, negative = cytotoxicity: at the top concentration
Outline: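 Five-point cytotoxicity, 48 h drug exposure at 37 C, 5% CO2, on cells seeded 16 h beforehand. ATP content read by ATPlite luminescence.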
For `CN(C(=O)CCCOc1ccc2[nH]c(=O)ccc2c1)C1CCCCC1`, the “activity change, negative = cytotoxicity” value was -21.8% (inactive). In the case of `NC(=O)N1c2ccccc2C=Cc2ccccc21`, the “activity change, negative = cytotoxicity” value is reported as 5.98% (inactive). For `CCCN(CCC)CCc1cccc2c1CC(=O)N2`, the “activity change, negative = cytotoxicity” value was -2.16% (inactive). In the case of `CCn1nc(C(=O)O)c(=O)c2cc3c(cc21)OCO3`, the “activity change, negative = cytotoxicity” value is reported as 0.304% (inactive). For `CCc1c(C)[nH]c2c1C(=O)C(CN1CCOCC1)CC2` (stereo not given), the “activity change, negative = cytotoxicity” value was 5.84% (inactive). With `C[C@]12CCC(=O)C=C1CC[C@@H]1[C@@H]2C(=O)C[C@@]2(C)[C@H]1CC[C@]2(O)C(=O)CO` the “activity change, negative = cytotoxicity” value was 3.46% (inactive). With `COc1ccc2c(c1OC)C(=O)O[C@@H]2[C@H]1c2c(cc3c(c2OC)OCO3)CCN1C` the “activity change, negative = cytotoxicity” value was -14.8% (inactive). With `COc1cc(Cc2cnc(N)nc2N)cc(OC)c1OC` the “activity change, negative = cytotoxicity” value was -4.41% (inactive). In the case of `N[C@@H](COP(=O)(O)O)C(=O)O`, the “activity change, negative = cytotoxicity” value is reported as 2.4% [at 25.3 µM] (inactive). With `CN1CCN(CC(=O)N2c3ccccc3C(=O)Nc3cccnc32)CC1` the activity change, negative = cytotoxicity was -0.53% [at 6.55 µM] (inactive). In the case of `COc1ccc(CCN(C)CCCC(C#N)(c2cc(OC)c(OC)c(OC)c2)C(C)C)cc1OC` (stereo not given), the “activity change, negative = cytotoxicity” value is reported as -5.51% (inactive). For `CN/C(=C\[N+](=O)[O-])NCCSCc1ccc(CN(C)C)o1`, the “activity change, negative = cytotoxicity” value was -10.1% (inactive). In the case of `OC(CCN1CCCCC1)(c1ccccc1)C1CCCCC1` (stereo not given), the “activity change, negative = cytotoxicity” value is reported as -11.2% (inactive). For `CCN1CCC[C@H]1CNC(=O)c1c(O)c(Cl)cc(Cl)c1OC`, the “activity change, negative = cytotoxicity” value was 4.94% (inactive). With `COC(=O)C1=C(C)NC(C)=C(C(=O)OC(C)(C)CN(C)CCC(c2ccccc2)c2ccccc2)C1c1cccc([N+](=O)[O-])c1` (stereo not given) the “activity change, negative = cytotoxicity” value was -17.4% (inactive). With `CC(=O)Nc1nnc(S(N)(=O)=O)s1` the “activity change, negative = cytotoxicity” value was 5.83% (inactive). In the case of `CN(C)CCCN1c2ccccc2Sc2ccccc21`, the “activity change, negative = cytotoxicity” value is reported as -3.72% (inactive). With `CC(C)NCC(O)c1cc(O)cc(O)c1` (stereo not given) the “activity change, negative = cytotoxicity” value was -0.679% (inactive). For `CN(C)CCOC(=O)COc1ccc(Cl)cc1`, the “activity change, negative = cytotoxicity” value was 11.2% (inactive). In the case of `CCCCCCCC/C=C\CCCCCCCC(=O)NCc1ccc(O)c(OC)c1`, the “activity change, negative = cytotoxicity” value is reported as -14.7% (inactive). In the case of `CNC1(C)C2CCC(C2)C1(C)C` (stereo not given), the “activity change, negative = cytotoxicity” value is reported as -8.47% (inactive). In the case of `CCCCNc1c(C(=O)OCC)c(C)nc2c1cnn2CC`, the “activity change, negative = cytotoxicity” value is reported as -6.08% (inactive). In the case of `CN(C)C/C=C(/c1ccc(Br)cc1)c1cccnc1`, the “activity change, negative = cytotoxicity” value is reported as 0.113% (inactive). In the case of `CO[C@@]1(NC(=O)CSCC#N)C(=O)N2C(C(=O)O)=C(CSc3nnnn3C)CS[C@@H]21`, the “activity change, negative = cytotoxicity” value is reported as -2.38% (inactive). In the case of `CCN1CCc2nc(N)oc2CC1`, the “activity change, negative = cytotoxicity” value is reported as 13.3% (inactive). With `C[C@]12CCC(=O)C=C1CC[C@@H]1[C@@H]2CC[C@@]2(C)[C@H]1CC[C@]2(O)C(=O)CO` the “activity change, negative = cytotoxicity” value was -2.32% (inactive). With `CCN(CC)CC(=O)Nc1c(C)cccc1C` the “activity change, negative = cytotoxicity” value was -4.82% (inactive). For `C(=C\c1ccccc1)/CN1CCN(C(c2ccccc2)c2ccccc2)CC1`, the “activity change, negative = cytotoxicity” value was -3.3% (inactive). In the case of `Cc1nc2ccccn2c(=O)c1CCN1CCC(C(=O)c2ccc(F)cc2)CC1`, the “activity change, negative = cytotoxicity” value is reported as -3.32% (inactive). In the case of `c1ccc2c(c1)CCCC2C1=NCCN1` (stereo not given), the “activity change, negative = cytotoxicity” value is reported as 5.76% (inactive). For `Cc1nc2sccn2c(=O)c1CCN1CCC(=C(c2ccc(F)cc2)c2ccc(F)cc2)CC1`, the “activity change, negative = cytotoxicity” value was -15% (inactive). In the case of `CCCNC(C)C(=O)Nc1ccccc1C` (stereo not given), the “activity change, negative = cytotoxicity” value is reported as -1.09% (inactive). With `O=C(O)CP(=O)(O)O` the “activity change, negative = cytotoxicity” value was 13.1% (inactive). In the case of `CN1C[C@H](C(=O)N[C@]2(C)O[C@@]3(O)[C@@H]4CCCN4C(=O)[C@H](Cc4ccccc4)N3C2=O)C[C@@H]2c3cccc4[nH]cc(c34)C[C@H]21`, the “activity change, negative = cytotoxicity” value is reported as 6.03% (inactive). In the case of `Cc1nnc(SCC2=C(C(=O)O)N3C(=O)[C@@H](NC(=O)Cn4cnnn4)[C@H]3SC2)s1`, the “activity change, negative = cytotoxicity” value is reported as 2.24% (inactive). With `Fc1ccc(C(c2ccc(F)cc2)N2CCN(C/C=C/c3ccccc3)CC2)cc1` the “activity change, negative = cytotoxicity” value was -19.5% (inactive).

Tested on: not listed separately
Experiment: Drug repurposing screens with cells derived from glioblastoma tumor samples (AID 1345199); note: nearly all actives have a fitted effect of over 40% in size
Details: GBM patient neurospheres viability, ATP luminescence, 48 h; at 20 µM (top of the series); tumour line C
Outline: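 Primary testing used CD133+ neurospheres from four GBM patients, seven concentrations, 48 h exposure and ATP-based viability; confirmation added three slower-growing patient lines.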
In the case of `CCn1nc(C(=O)O)c(=O)c2cc3c(cc21)OCO3`, the activity, negative = cell killing is reported as -1.32% (inactive). With `CCc1c(C)[nH]c2c1C(=O)C(CN1CCOCC1)CC2` (stereo not given) the activity, negative = cell killing was -3.97% (inactive). In the case of `CN(C)CCCN1c2ccccc2Sc2ccccc21`, the activity, negative = cell killing is reported as -19.7% (inactive). In the case of `CN(C)CCOC(=O)COc1ccc(Cl)cc1`, the activity, negative = cell killing is reported as -19.3% (inactive). With `C(=C\c1ccccc1)/CN1CCN(C(c2ccccc2)c2ccccc2)CC1` the activity, negative = cell killing was -1.05% (inactive).

Same assay, conditions: GBM patient neurospheres viability, ATP luminescence, 48 h; at 21.2 µM (top of the series); tumour line B
For `CCn1nc(C(=O)O)c(=O)c2cc3c(cc21)OCO3`, the activity, negative = cell killing was -10.1% (inactive). In the case of `CCc1c(C)[nH]c2c1C(=O)C(CN1CCOCC1)CC2` (stereo not given), the activity, negative = cell killing is reported as -15.8% (inactive). With `CN(C)CCOC(=O)COc1ccc(Cl)cc1` the activity, negative = cell killing was -11.3% (inactive). With `C(=C\c1ccccc1)/CN1CCN(C(c2ccccc2)c2ccccc2)CC1` the activity, negative = cell killing was -13.5% (inactive).

Same assay, conditions: GBM patient neurospheres viability, ATP luminescence, 48 h; at 21.2 µM (top of the series); tumour line D
With `CCn1nc(C(=O)O)c(=O)c2cc3c(cc21)OCO3` the activity, negative = cell killing was -5.8% (inactive). With `CCc1c(C)[nH]c2c1C(=O)C(CN1CCOCC1)CC2` (stereo not given) the activity, negative = cell killing was 1.91% (inactive). For `CN(C)CCOC(=O)COc1ccc(Cl)cc1`, the activity, negative = cell killing was -14.6% (inactive). With `C(=C\c1ccccc1)/CN1CCN(C(c2ccccc2)c2ccccc2)CC1` the activity, negative = cell killing was -14% (inactive).

Same assay, conditions: GBM patient neurospheres viability, ATP luminescence, 48 h; at 45.9 µM (top of the series); tumour line B
With `CN(C(=O)CCCOc1ccc2[nH]c(=O)ccc2c1)C1CCCCC1` the activity, negative = cell killing was -16.8% (inactive). In the case of `NC(=O)N1c2ccccc2C=Cc2ccccc21`, the activity, negative = cell killing is reported as -0.221% (inactive). For `CCCN(CCC)CCc1cccc2c1CC(=O)N2`, the activity, negative = cell killing was -4.59% (inactive). With `C[C@]12CCC(=O)C=C1CC[C@@H]1[C@@H]2C(=O)C[C@@]2(C)[C@H]1CC[C@]2(O)C(=O)CO` the activity, negative = cell killing was -3.67% (inactive). For `COc1ccc2c(c1OC)C(=O)O[C@@H]2[C@H]1c2c(cc3c(c2OC)OCO3)CCN1C`, the activity, negative = cell killing was -11.4% (inactive). For `COc1cc(Cc2cnc(N)nc2N)cc(OC)c1OC`, the activity, negative = cell killing was 10.7% (inactive). In the case of `N[C@@H](COP(=O)(O)O)C(=O)O`, the activity, negative = cell killing is reported as -4.31% (inactive). For `CN1CCN(CC(=O)N2c3ccccc3C(=O)Nc3cccnc32)CC1`, the activity, negative = cell killing was -1.68% (inactive). In the case of `COc1ccc(CCN(C)CCCC(C#N)(c2cc(OC)c(OC)c(OC)c2)C(C)C)cc1OC` (stereo not given), the activity, negative = cell killing is reported as -13.5% (inactive). In the case of `OC(CCN1CCCCC1)(c1ccccc1)C1CCCCC1` (stereo not given), the activity, negative = cell killing is reported as -11.3% (inactive). In the case of `CCN1CCC[C@H]1CNC(=O)c1c(O)c(Cl)cc(Cl)c1OC`, the activity, negative = cell killing is reported as -11.9% (inactive). In the case of `CC(=O)Nc1nnc(S(N)(=O)=O)s1`, the activity, negative = cell killing is reported as -5.69% (inactive). For `CC(C)NCC(O)c1cc(O)cc(O)c1` (stereo not given), the activity, negative = cell killing was -18.9% (inactive). For `CNC1(C)C2CCC(C2)C1(C)C` (stereo not given), the activity, negative = cell killing was 1.71% (inactive). For `CCCCNc1c(C(=O)OCC)c(C)nc2c1cnn2CC`, the activity, negative = cell killing was -23.3% (inactive). For `CN(C)C/C=C(/c1ccc(Br)cc1)c1cccnc1`, the activity, negative = cell killing was -23% (inactive). With `CO[C@@]1(NC(=O)CSCC#N)C(=O)N2C(C(=O)O)=C(CSc3nnnn3C)CS[C@@H]21` the activity, negative = cell killing was -13.1% (inactive). With `CCN1CCc2nc(N)oc2CC1` the activity, negative = cell killing was -14.6% (inactive). For `C[C@]12CCC(=O)C=C1CC[C@@H]1[C@@H]2CC[C@@]2(C)[C@H]1CC[C@]2(O)C(=O)CO`, the activity, negative = cell killing was -14.7% (inactive). With `CCN(CC)CC(=O)Nc1c(C)cccc1C` the activity, negative = cell killing was -12.8% (inactive). For `Cc1nc2ccccn2c(=O)c1CCN1CCC(C(=O)c2ccc(F)cc2)CC1`, the activity, negative = cell killing was -22.2% (inactive). For `c1ccc2c(c1)CCCC2C1=NCCN1` (stereo not given), the activity, negative = cell killing was 0.679% (inactive). For `CCCNC(C)C(=O)Nc1ccccc1C` (stereo not given), the activity, negative = cell killing was -20% (inactive). In the case of `O=C(O)CP(=O)(O)O`, the activity, negative = cell killing is reported as -17.9% (inactive). In the case of `CN1C[C@H](C(=O)N[C@]2(C)O[C@@]3(O)[C@@H]4CCCN4C(=O)[C@H](Cc4ccccc4)N3C2=O)C[C@@H]2c3cccc4[nH]cc(c34)C[C@H]21`, the activity, negative = cell killing is reported as -29.3% (inactive). In the case of `Cc1nnc(SCC2=C(C(=O)O)N3C(=O)[C@@H](NC(=O)Cn4cnnn4)[C@H]3SC2)s1`, the activity, negative = cell killing is reported as -10.7% (inactive).
